About 83,000 compounds went through this panel and 20% of them were active in at least one assay; those are over-represented in the sample as a whole.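 Assay: single dose, 48 h. Readout: percent growth (0 = no net growth; negative = cell death). Active: <10.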 Values without a mark were called inactive. The source made the active and inactive calls.
Legend:
Assay in all cases: NCI-60 one-dose screen, 48 h (100 = growth as untreated, 0 = no growth, -100 = all killed)
[1] = test system: NCI-H226 lung; conditions: 10 µM unless noted
[2] = test system: NCI-H322M lung; conditions: 10 µM unless noted
[3] = test system: HOP-62 NSCLC; conditions: 10 µM unless noted
[4] = test system: NCI-H460 lung; conditions: 10 µM unless noted
[5] = test system: HOP-92 NSCLC; conditions: 10 µM
[6] = test system: NCI-H522 lung; conditions: 10 µM unless noted
[7] = test system: A549/ATCC NSCLC; conditions: 10 µM unless noted
[8] = test system: 786-0 renal; conditions: 10 µM unless noted
[9] = test system: COLO 205 colon; conditions: 10 µM unless noted
[10] = test system: DU-145 prostate; conditions: 10 µM unless noted
[11] = test system: K-562 leukemia; conditions: 10 µM unless noted
[12] = test system: MALME-3M melanoma; conditions: 10 µM unless noted
[13] = test system: MDA-MB-231 breast; conditions: 10 µM unless noted
[14] = test system: SF-268 CNS; conditions: 10 µM unless noted
[15] = test system: SF-295 CNS; conditions: 10 µM unless noted
[16] = test system: SF-539 CNS; conditions: 10 µM unless noted
[17] = test system: UACC-257 melanoma; conditions: 10 µM unless noted
[18] = test system: RXF 393 renal; conditions: 10 µM unless noted
[19] = test system: M14 melanoma; conditions: 10 µM unless noted

| SMILES | growth [1] | growth [2] [%] | growth [3] | growth [4] | growth [5] [%] | growth [6] | growth [7] | growth [8] | growth [9] | growth [10] | growth [11] | growth [12] [%] | growth [13] | growth [14] [%] | growth [15] | growth [16] | growth [17] | growth [18] | growth [19] [%] |
| --- | --- | --- | --- | --- | --- | --- | --- | --- | --- | --- | --- | --- | --- | --- | --- | --- | --- | --- | --- |
| COc1c(N2CC3CCCNC3C2)c(F)cc2c(=O)c(C(=O)N/N=C/c3ccc4c(c3)OCO4)cn(C3CC3)c12 (centres undefined) | 86.5% | 88.3 | 101% | 79.2% | 67.4 | 29.3% | 70.2% | 50.3% | 85.5% | 68.9% | 2.44% (active) | 90.3 | 41.3% | 79.4 | 44.2% | -60.4% (active) | 85.3% |  |  |
| COc1ccc(/C=N/NC2=NC3C(S2)N(C)C(=O)N3C)cc1 (centres undefined) | 57.9% | 47.5 | 29.1% | 9.74% (active) | 30.7 | -9.16% (active) | 48.6% | 43.9% | 7.48% (active) | 25.2% | 9.56% (active) | 39 | 44.9% | 47.6 | 10.6% | 2.22% (active) | 79.8% | -19.3% (active) | 32.5 |
| NC(N)=Nc1ccc(Oc2cccc(Nc3ccc(Cl)c(C(F)(F)F)c3)c2)cn1 | -48.8% (active) |  | -51.2% (active) | -76.2% (active) |  | -59.5% (active) | -24.1% (active) | -46.3% (active) | -75.9% (active) | -93.4% (active) | -43.5% (active) |  | -58.1% (active) | 17.7 | -84.7% (active) | 15.9% | -26.1% (active) | -3.9% (active) |  |
| NC(N)=Nc1ccc(Oc2cccc(NC(N)=Nc3ccc(Br)c(C(F)(F)F)c3)c2)cc1 | 68.6% | 57.8 |  | 24.3% | 10.5 | 35.7% | 41.7% | 76.5% | 27.9% | 72.6% | 29.3% | 67.5 | 61.4% | 18.8 | 40.5% | 39.8% | 54.8% |  |  |
| Cc1noc(C)c1CSc1nc2ccccc2n1-c1ccccc1 | 95.6% | 104 | 69% | 107% | 74.7 |  | 91.2% | 82.6% | 105% | 86.4% | 88.6% | 118 | 81.5% | 85.7 | 98.1% | 95.3% | 110% | 60.4% | 104 |
| CC(=O)c1ccc(Nc2nc(SCC(C)C)nc(-c3ccc(F)cc3)c2C#N)cc1 | 114% |  | 116% | 109% | 118 | 103% | 109% | 105% | 115% | 113% | 106% | 114 | 106% | 114 | 118% | 105% | 106% | 118% | 115 |
| COc1ccc(-c2nn(-c3ccc(S(C)(=O)=O)cc3)cc2/C=N/O)cc1 | 94.7% |  | 109% | 102% | 98.8 | 100% | 105% | 105% | 119% | 107% | 107% | 103 | 96.7% | 108 | 106% | 92.1% | 104% | 103% | 109 |
| O=S(=O)(Nc1ccc2c(c1)OCO2)c1ccc(-c2cnc(C3CC3)o2)cc1 | 55.9% | 64.5 | 43.3% | 23.5% |  | 34.4% | 43.8% | 46.2% | 35.3% | 44.6% | 12.3% | 46.2 | 46.2% | 53.6 | 9.2% (active) | 33% | 55% | 34.9% | 22.8 |
